From PubChem BioAssay (NCATS)
“And” between values parts separate entries of the source, which are not always exact repeats. Equal values may be shown once. Records with an inconclusive call do not appear. The source made the active and inactive calls. The call rests on the fitted dose curve; in most records, active means well fitted inhibition curve with a large enough effect; inconclusive means small, poorly fitted or top-dose-only effect; inactive means flat fitted curve, though single readings scatter.

System: CRL-7250
Assay: Cytotoxic Profiling of Annotated Libraries Using Quantitative High-Throughput Screening (AID 1296008); further: nearly all actives have a fitted effect of over 60% in size
Conditions: Five cell lines viability, CellTiter-Glo ATP luminescence, 48-72 h; max response: hits give low values
Method in brief: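 Cells exposed to compounds for 48 or 72 hr at 37 degrees Celsius. Viability read as ATP-coupled luminescence with CellTiter-Glo after 10 min at room temperature.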
On the % scale 0 is the no-effect control and ±100 the full control effect; potency means the concentration at half of the fitted maximal effect.

Compound	Potency	max response	outcome
CN(C)c1ccc(C(=C2C=CC(=[N+](C)C)C=C2)c2ccc(N(C)C)cc2)cc1	211 nM (active) and 59 nM (active)	–	–
CC1=C(C(=O)O)N2C(=O)[C@@H](NC(=O)C(N)c3ccccc3)[C@H]2SC1 (some centres undefined)	–	-9.32% (inactive)	–
CCN1CCCC1CNC(=O)c1cc(S(N)(=O)=O)ccc1OC (centres undefined)	–	–	inactive
CC(C)NCC(O)c1ccc(NS(C)(=O)=O)cc1 (centres undefined)	–	–	inactive
CC(C)C1CCC(C(=O)N[C@H](Cc2ccccc2)C(=O)O)CC1 (some centres undefined)	–	-2.02% (inactive) and -1.93% (inactive)	–
COc1c(N2CCNC(C)C2)c(F)cc2c(=O)c(C(=O)O)cn(C3CC3)c12 (centres undefined)	–	-3.69% (inactive)	–
CC(C)(C)NC(=O)[C@H]1CC[C@H]2[C@@H]3CC[C@H]4NC(=O)C=C[C@]4(C)[C@H]3CC[C@]12C	–	-15.1% (inactive) and -1.46% (inactive)	–
CCCCS(=N)(=O)CCC(N)C(=O)O (centres undefined)	–	-8.66% (inactive)	–
Nc1nc(N)nc(-c2cc(Cl)ccc2Cl)n1	–	-4.29% (inactive) and -4.54% (inactive)	–
CCCCOc1ccc(CC(=O)NO)cc1	–	-23.3% (inactive)	–
NCCCC(O)(P(=O)(O)O)P(=O)(O)O	–	–	inactive
COc1cc2ncnc(Nc3cccc(Cl)c3)c2cc1OC	187 nM (active)	–	–
Cc1oc(=O)oc1CN1CCN(c2cc3c(cc2F)c(=O)c(C(=O)O)c2n3C(C)S2)CC1 (centres undefined)	–	-3.57% (inactive) and 1.83% (inactive)	–
O=C(O)C1CCCN(CCC=C(c2ccccc2)c2ccccc2)C1 (centres undefined)	–	–	inactive
CC[C@H](C)C(=O)O[C@H]1C[C@@H](C)C=C2C=C[C@H](C)[C@H](CC[C@@H]3C[C@@H](O)CC(=O)O3)[C@H]21	2.66 µM (active) and 13.2 µM (active) and 3.17 µM (active)	–	–
CNC1CCCN(c2c(F)cc3c(=O)c(C(=O)O)cn(C4CC4)c3c2OC)C1 (centres undefined)	–	-2.7% (inactive)	–
Nc1nc(N)c2nc(CNc3ccc(C(=O)NC(CCC(=O)O)C(=O)O)cc3)cnc2n1 (centres undefined)	118 nM (active)	–	–
CCOC(=O)[C@H](CCc1ccccc1)N[C@H]1CCc2ccccc2N(CC(=O)O)C1=O	–	-7.52% (inactive)	–
O=C(O)c1cn(C2CC2)c2cc(N3CCNCC3)c(F)cc2c1=O	–	-2.76% (inactive) and -7.47% (inactive)	–
